Among the data in PubChem BioAssay (Tox21) are Potency values, retold here.

Each structure is given as a SMILES string. Values joined by “and” are separate entries in the source; they are usually repeats but may differ in a detail not shown here. Equal entries are not always repeated. Results filed as inconclusive are left out. Where a call stands in place of a potency, no number is given. A structure can be active in one record and inactive in another. Active and inactive are the calls of the source. Calls follow the shape of the dose curve; as a rule, active = well fitted inhibition curve with a large enough effect in the repeat runs; inconclusive = weak or mixed curves, or effect the other way; inactive = no such curve, though single readings can be large or run the other way.
Potency is read from the fitted curve at half-maximal effect.

This experiment has as its target Nuclear receptor ROR-gamma (Homo sapiens) (UniProt P51449). The experiment in a line: qHTS assay to identify small molecule antagonists of the retinoid-related orphan receptor gamma (ROR-gamma) signaling pathway (AID 1159521; also: nearly all actives have a fitted effect of over 50% in size). The note with it: Tet-on RORgamma CHO cells, RORE-luciferase, 16 h; series mostly up to 92.4 µM. The text has this:
U.S. Tox21 Program National Center for Advancing Translational Sciences [NCATS] NIH Chemical Genomics Center [NCGC] U.S. Environmental Protection Agency [EPA] National Institutes of Environmental Health Sciences [NIEHS] National Toxicology Program [NTP] U.S. Food and Drug Administration [FDA] Tox21 Assay Overview: Nuclear steroid hormone receptors are involved in many biological processes including inflammatory responses, cell proliferation, and apoptosis. Environmental factors or compounds disrupting these nuclear receptor pathways and gene expression may promote susceptibility to immunotoxicants and autoimmune diseases. One important group of these expression factors are the retinoid-related orphan receptors. To assess compounds that may interfere with the retinoid-related orphan receptor gamma (ROR-gamma) transcription factor, a cell-based luciferase assay was used. The CHO cell-based assay utilizes a TET-inducible ROR expression factor and ROR response element-LUC reporter gene. Reporter gene activity was induced using Doxycycline Hyclate and measured after 16 hr incubation. Tet-on ROR gamma CHO cells were used to screen against the Tox21 10K compound library for ROR gamma antagonists by quantification of decreased reporter gene activity in terms of decreased luminescence.
Tox21 Assay Protocol Summary: Tet-on ROR gamma CHO cells were dispensed at 1,000 cells in 4 uL of culture medium per well into white wall/solid bottom 1536-well plates using a Multidrop Combi (Thermo Scientific, Waltham, MA) dispenser. Following incubation at 37 C and 5% CO2 for 4 hr, 23 nL of compounds dissolved in DMSO, positive controls or DMSO only were transferred by a Pintool station (Kalypsys, San Diego, CA) and after 2 hr incubation at 37 C, one ul of 1 uM (final concentration) of Doxycycline Hyclate was added to all the wells by using a Flying Reagent Dispenser (FRD) (Aurora Discovery, San Diego, CA). After 16 hr incubation at 37 C and 5% CO2, 5 uL of ONE-Glo reagent (Promega Corporation, Madison, WI) was added to each assay plate using FRD. After 30 min incubation at room temperature, luminescence was quantified on a ViewLux plate reader (Perkin Elmer, Waltham, MA).
`COc1cc(C[C@@H](C)N)c(OC)cc1Br`: the Potency result is “inactive”.

Regarding `CC[N+]1(C)CCCC(OC(=O)C(O)(c2ccccc2)c2ccccc2)C1` (stereo not given), the Potency entry was “inactive”. As for `O=C1CC[C@@]2(O)[C@H]3Cc4ccc(O)c5c4[C@@]2(CCN3CC2CC2)[C@H]1O5`, the entry is “inactive”; as for `Nc1ccccc1C(=O)OCC(O)CO` (stereo not given), “inactive”; as for `C[C@@H]1C[C@@H]([C@H](O)CC2CC(=O)NC(=O)C2)C(=O)[C@@H](C)C1`, 383 nM (active) and 137 nM (active) and 237 nM (active). Then `NC(=S)c1c(Cl)cccc1Cl`, with “inactive”.

Regarding `c1ccc2sc(SNC3CCCCC3)nc2c1`, the Potency result was “inactive”. On to `Cc1ccccc1`, for which the Potency result is “inactive”. As for `Cc1ncc(C[n+]2csc(CCO)c2C)c(N)n1`, the entry is “inactive”; as for `CCOP(=O)(SC(C)CC)N1CCSC1=O` (stereo not given), “inactive”. Then `CC(C)(C)OOC(C)(C)CCC(C)(C)OOC(C)(C)C`, with “inactive”; and `COc1cc(CC#N)cc(OC)c1OC`, with “inactive”. Then `C=CCOC(=O)C(C)(C)OC(=O)c1cc(-n2c(=O)cc(C(F)(F)F)n(C)c2=O)ccc1Cl`, with “inactive”; and `O=C(O)C(Cl)(Cl)Br`, with “inactive”; and `N#CC(C#N)=C(C#N)C#N`, with “inactive”. In the case of `c1ccc2c(c1)sc1ccccc12`, the Potency entry was “inactive”.

Consider `COc1ccc(C(=O)c2c(C)n(CCN3CCOCC3)c3ccccc23)cc1`, for which the Potency entry was “inactive”. As for `COc1cc(CC(C)N)c(OC)cc1Br` (stereo not given), the entry is “inactive”; as for `Nc1cccc2ccccc12`, “inactive”. As for `CC(C)(C#N)C(C)(C)C#N`, the Potency entry is “inactive”. Then `CN(C)C(=O)Nc1cccc(OC(=O)NC(C)(C)C)c1`, with “inactive”; and `C=CC(=O)OCC`, with “inactive”. As for `CCCBr`, the entry is “inactive”. Then `CCOc1cccc(C2(N3CCN(c4ccccc4)CC3)CCC(C)CC2)c1` (stereo not given), with “inactive”; and `C=C(C)C(=O)OCCCCOC(=O)C(=C)C`, with “inactive”.

Turning to `CCCCCBr`, the Potency result is “inactive”. On to `O=[N+]([O-])/C=C/c1ccccc1`, for which the Potency was 5.54 µM (active) and 9.69 µM (active). As for `C=CCSSCC=C`, the entry is “inactive”. As for `CCCC[P+](CC)(CCCC)CCCC` (tested in a mixture with another compound), the entry is “inactive”; as for `CCOC(=O)c1cncn1C(C)c1ccccc1` (stereo not given), “inactive”; as for `C[N+]1(CCC(C(N)=O)(c2ccccc2)c2ccccc2)CCCCC1`, “inactive”.

`CCCCOC(=O)CCC(=O)OCCCC`: the Potency entry is “inactive”.

Take `CC(C)(C)CC(C)(C)c1ccc(O)cc1`: the Potency is 54.5 µM (active) and inactive.

As for `O=S(=O)(Cl)Cl`, the Potency entry was “inactive”.

`CCc1cnc(C2=NC(C)(C(C)C)C(=O)N2)c(C(=O)O)c1` (stereo not given): the Potency entry is “inactive”. Regarding `CCCCCCCCCCCCCCCl`, the Potency entry was “inactive”. As for `FC(F)OC(F)(F)C(F)Cl` (stereo not given), the entry is “inactive”; as for `CN(C)N`, “inactive”; as for `O=C(O)C(F)(F)C(F)(F)C(F)(F)C(F)(F)C(F)(F)C(F)(F)C(F)(F)C(F)(F)F`, “inactive”. Then `CCCCNC(=O)OCC#CI`, with 24.2 µM (active).
